We go through one sequence from paper PMC7862700, “An all-to-all approach to the identification of sequence-specific readers for epigenetic DNA modifications on cytosine”.

Test in all cases: DAPPL (digital affinity profiling via proximity ligation, sequencing); 10 mM Tris-HCl pH 7.5, 50 mM NaCl, 1 mM DTT, 4% glycerol, room temperature, 30 min; GST-TFs on glutathione beads, 16-mer random dsDNA library, 0.1% formaldehyde crosslink after washing; high values mean tight binding
Experiment [1] addresses T1, FLI1 (Homo sapiens, UniProt Q01543 1-452).
T1 sequence: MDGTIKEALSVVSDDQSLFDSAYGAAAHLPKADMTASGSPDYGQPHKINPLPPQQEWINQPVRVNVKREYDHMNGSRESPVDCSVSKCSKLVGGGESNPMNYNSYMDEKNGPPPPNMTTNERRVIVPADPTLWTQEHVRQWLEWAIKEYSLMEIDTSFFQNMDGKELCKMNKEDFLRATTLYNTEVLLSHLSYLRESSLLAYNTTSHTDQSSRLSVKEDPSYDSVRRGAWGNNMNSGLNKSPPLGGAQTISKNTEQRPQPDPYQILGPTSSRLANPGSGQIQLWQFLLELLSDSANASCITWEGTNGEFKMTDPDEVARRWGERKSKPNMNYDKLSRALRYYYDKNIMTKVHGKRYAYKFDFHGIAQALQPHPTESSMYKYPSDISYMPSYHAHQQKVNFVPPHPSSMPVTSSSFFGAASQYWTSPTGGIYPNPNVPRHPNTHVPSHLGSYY
Conditions: protein: recombinant; tags: N-terminal GST; dsDNA, one strand shown. The essentials:
(§1)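 After expression in yeast as GST fusions, human transcription factors were bound to glutathione beads, DNA-barcoded and mixed with a tag-only sample. The pools were incubated with 200 nmole of a 16-mer random double-stranded DNA library in Tris/NaCl/DTT/glycerol buffer (30 min, room temperature), washed and crosslinked with 0.1% formaldehyde. Proximity ligation with BsaI/T4 ligase ran for 1 h at 37 °C, before PCR amplification and sequencing on an Illumina NextSeq500. Binding signal is a hexamer's read frequency for a factor divided by its frequency for the tag-only sample.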

Experiment [2] addresses T2, ELK1 (Homo sapiens, UniProt P19419 1-428).
T2 sequence: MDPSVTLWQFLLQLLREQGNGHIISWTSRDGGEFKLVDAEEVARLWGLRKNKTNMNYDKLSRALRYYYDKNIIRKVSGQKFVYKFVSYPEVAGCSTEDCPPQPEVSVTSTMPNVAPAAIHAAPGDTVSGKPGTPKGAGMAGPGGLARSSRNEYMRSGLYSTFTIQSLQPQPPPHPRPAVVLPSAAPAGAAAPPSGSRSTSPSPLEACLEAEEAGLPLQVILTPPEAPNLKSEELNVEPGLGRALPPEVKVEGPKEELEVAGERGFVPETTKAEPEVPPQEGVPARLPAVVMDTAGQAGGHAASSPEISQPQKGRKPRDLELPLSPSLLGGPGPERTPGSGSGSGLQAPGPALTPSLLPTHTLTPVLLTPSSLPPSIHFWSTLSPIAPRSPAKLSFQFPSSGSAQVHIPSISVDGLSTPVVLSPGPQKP
As to conditions: protein: recombinant; tags: N-terminal GST; dsDNA, one strand shown. The essentials:
as §1

For experiment [3], the target named is T3, GABPA (Homo sapiens, UniProt Q06546 1-454).
T3 sequence: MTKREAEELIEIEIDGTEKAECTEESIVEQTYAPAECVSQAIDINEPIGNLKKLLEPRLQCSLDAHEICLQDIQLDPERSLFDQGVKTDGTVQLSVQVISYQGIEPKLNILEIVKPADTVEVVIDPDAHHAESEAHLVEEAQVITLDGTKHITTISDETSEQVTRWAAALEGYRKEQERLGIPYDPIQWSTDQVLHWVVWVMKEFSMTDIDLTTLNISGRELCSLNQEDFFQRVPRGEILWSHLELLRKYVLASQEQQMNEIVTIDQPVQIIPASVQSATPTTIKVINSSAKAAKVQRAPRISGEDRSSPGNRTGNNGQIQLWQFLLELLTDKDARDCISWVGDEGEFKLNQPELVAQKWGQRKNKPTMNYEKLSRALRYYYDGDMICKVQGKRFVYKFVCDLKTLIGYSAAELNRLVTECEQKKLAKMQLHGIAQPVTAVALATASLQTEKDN
Conditions: protein: recombinant; tags: N-terminal GST; dsDNA, one strand shown. The essentials: as §1

Experiment [4] addresses T4, ERG (Homo sapiens, UniProt P11308 1-479).
T4 sequence: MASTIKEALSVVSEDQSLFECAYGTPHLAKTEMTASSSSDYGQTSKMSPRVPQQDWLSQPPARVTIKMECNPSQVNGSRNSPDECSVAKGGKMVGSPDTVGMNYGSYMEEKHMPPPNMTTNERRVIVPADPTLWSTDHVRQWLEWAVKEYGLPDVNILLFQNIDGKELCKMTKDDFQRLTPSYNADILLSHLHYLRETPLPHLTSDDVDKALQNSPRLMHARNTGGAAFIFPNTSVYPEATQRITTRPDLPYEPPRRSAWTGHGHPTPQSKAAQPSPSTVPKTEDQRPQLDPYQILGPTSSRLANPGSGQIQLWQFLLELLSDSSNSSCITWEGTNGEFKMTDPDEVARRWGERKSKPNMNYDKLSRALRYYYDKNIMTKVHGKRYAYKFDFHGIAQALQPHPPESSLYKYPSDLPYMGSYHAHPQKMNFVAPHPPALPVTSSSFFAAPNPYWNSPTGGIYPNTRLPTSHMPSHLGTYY
As to conditions: protein: recombinant; tags: N-terminal GST; dsDNA, one strand shown. The method, boiled down:
as §1

For experiment [5], the target named is ELF1 (Homo sapiens, UniProt P32519 1-619). Conditions: protein: recombinant; tags: N-terminal GST; dsDNA, one strand shown. The method, boiled down:
as §1

The target in experiment [6] is T5, EHF (Homo sapiens, UniProt Q9NZC4 1-300).
T5 sequence: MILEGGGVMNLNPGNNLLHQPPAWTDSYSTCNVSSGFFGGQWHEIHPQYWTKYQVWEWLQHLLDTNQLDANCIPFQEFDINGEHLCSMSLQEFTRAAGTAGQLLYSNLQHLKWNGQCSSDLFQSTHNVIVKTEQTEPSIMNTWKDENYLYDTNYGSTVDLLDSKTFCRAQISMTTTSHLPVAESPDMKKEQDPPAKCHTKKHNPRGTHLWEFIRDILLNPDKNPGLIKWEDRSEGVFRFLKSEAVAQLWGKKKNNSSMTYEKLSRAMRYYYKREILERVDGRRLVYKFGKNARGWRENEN
As to conditions: protein: recombinant; tags: N-terminal GST; dsDNA, one strand shown. The essentials: as §1

The target in experiment [7] is SPI1 (Homo sapiens, UniProt P17947 1-270). Conditions: protein: recombinant; tags: N-terminal GST; dsDNA, one strand shown. The essentials: as §1
For experiment [8], the target named is SPIB (Homo sapiens, UniProt Q01892 1-262). Conditions: protein: recombinant; tags: N-terminal GST; dsDNA, one strand shown. The essentials:
as §1

The target of experiment [9] is T6, ELK3 (Homo sapiens, UniProt P41970 1-407).
T6 sequence: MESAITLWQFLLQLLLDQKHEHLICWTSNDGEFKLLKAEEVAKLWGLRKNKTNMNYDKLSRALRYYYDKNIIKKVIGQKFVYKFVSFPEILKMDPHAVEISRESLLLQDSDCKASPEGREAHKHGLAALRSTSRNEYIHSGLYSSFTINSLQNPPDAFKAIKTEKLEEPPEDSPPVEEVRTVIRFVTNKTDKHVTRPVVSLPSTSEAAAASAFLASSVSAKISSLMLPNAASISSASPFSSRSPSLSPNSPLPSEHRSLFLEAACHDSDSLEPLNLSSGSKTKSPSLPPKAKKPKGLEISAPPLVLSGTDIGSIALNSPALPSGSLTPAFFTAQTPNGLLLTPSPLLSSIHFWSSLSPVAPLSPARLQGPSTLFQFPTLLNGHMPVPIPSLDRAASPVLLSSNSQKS
Conditions: protein: recombinant; tags: N-terminal GST; dsDNA, one strand shown. The method, boiled down:
as §1

For experiment [10], the target named is T7, FEV (Homo sapiens, UniProt Q99581 1-238).
T7 sequence: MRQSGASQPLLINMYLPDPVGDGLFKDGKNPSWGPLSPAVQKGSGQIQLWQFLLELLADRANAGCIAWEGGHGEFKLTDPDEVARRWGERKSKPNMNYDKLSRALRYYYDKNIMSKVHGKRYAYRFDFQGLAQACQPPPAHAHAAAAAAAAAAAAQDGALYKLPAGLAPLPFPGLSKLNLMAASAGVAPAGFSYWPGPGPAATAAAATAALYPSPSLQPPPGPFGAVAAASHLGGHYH
As to conditions: protein: recombinant; tags: N-terminal GST; dsDNA, one strand shown. The method, boiled down:
as §1

The target of experiment [11] is ETV5 (Homo sapiens, UniProt P41161 1-510). Conditions: protein: recombinant; tags: N-terminal GST; dsDNA, one strand shown. The method, boiled down:
as §1

In experiment [12] the target is HSF1 (Homo sapiens, UniProt Q00613 1-529). Conditions: protein: recombinant; tags: N-terminal GST; chain copies: 3; dsDNA, one strand shown. The essentials:
as §1

Experiment [13] addresses T8, SPIC (Homo sapiens, UniProt Q8N5J4 1-248).
T8 sequence: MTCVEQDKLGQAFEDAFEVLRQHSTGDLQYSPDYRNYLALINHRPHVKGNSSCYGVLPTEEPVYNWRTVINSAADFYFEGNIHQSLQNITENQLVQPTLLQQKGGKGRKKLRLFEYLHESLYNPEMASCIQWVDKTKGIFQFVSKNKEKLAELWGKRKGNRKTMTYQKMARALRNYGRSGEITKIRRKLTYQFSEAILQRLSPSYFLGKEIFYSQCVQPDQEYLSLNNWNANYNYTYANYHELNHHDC
As to conditions: protein: recombinant; tags: N-terminal GST; dsDNA, one strand shown. The method, boiled down:
as §1

Experiment [14] has as its target ELF4 (Homo sapiens, UniProt Q99607 1-663). As to conditions: protein: recombinant; tags: N-terminal GST; dsDNA, one strand shown. The essentials: as §1
Experiment [15] deals with T9, ELK4 (Homo sapiens, UniProt P28324-2 1-405).
T9 sequence: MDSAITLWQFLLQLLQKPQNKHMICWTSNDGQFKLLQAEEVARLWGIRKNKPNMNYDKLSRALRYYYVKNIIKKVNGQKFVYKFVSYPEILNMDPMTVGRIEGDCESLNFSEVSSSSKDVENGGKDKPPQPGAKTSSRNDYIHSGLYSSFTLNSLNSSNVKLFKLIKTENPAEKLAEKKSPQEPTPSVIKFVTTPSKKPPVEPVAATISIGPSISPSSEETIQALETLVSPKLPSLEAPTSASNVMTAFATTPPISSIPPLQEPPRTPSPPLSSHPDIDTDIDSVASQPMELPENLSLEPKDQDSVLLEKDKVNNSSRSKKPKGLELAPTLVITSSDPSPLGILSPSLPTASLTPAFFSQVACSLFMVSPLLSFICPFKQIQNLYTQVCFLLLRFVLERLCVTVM
As to conditions: protein: recombinant; tags: N-terminal GST; dsDNA, one strand shown. The method, boiled down:
as §1

The target in experiment [16] is T10, ETV2 (Homo sapiens, UniProt O00321 1-342).
T10 sequence: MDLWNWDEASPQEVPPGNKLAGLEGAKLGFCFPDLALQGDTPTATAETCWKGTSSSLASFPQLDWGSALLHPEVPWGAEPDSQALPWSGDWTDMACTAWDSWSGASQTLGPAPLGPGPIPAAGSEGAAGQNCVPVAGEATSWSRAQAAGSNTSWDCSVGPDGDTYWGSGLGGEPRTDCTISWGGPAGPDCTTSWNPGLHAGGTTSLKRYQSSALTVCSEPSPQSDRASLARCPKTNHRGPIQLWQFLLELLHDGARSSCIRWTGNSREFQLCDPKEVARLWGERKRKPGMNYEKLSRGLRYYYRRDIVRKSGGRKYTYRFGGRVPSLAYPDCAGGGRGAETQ
As to conditions: protein: recombinant; tags: N-terminal GST; dsDNA, one strand shown. The essentials: as §1

The target in experiment [17] is T11, ELF3 (Homo sapiens, UniProt P78545 1-371).
T11 sequence: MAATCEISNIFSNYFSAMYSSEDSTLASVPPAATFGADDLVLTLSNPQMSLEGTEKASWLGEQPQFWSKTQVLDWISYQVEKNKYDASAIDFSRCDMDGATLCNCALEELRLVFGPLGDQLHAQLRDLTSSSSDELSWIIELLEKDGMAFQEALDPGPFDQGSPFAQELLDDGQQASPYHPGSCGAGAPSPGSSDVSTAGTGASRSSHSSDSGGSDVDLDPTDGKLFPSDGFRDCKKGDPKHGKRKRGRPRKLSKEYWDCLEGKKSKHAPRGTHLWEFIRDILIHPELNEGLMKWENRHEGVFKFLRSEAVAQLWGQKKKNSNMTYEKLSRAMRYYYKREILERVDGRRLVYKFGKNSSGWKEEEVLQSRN
Conditions: protein: recombinant; tags: N-terminal GST; dsDNA, one strand shown. The method, boiled down:
as §1

The target of experiment [18] is ETV1 (Homo sapiens, UniProt P50549 1-477). Conditions: protein: recombinant; tags: N-terminal GST; dsDNA, one strand shown. The essentials: as §1
Chain of ETV1 (P50549 whole entry): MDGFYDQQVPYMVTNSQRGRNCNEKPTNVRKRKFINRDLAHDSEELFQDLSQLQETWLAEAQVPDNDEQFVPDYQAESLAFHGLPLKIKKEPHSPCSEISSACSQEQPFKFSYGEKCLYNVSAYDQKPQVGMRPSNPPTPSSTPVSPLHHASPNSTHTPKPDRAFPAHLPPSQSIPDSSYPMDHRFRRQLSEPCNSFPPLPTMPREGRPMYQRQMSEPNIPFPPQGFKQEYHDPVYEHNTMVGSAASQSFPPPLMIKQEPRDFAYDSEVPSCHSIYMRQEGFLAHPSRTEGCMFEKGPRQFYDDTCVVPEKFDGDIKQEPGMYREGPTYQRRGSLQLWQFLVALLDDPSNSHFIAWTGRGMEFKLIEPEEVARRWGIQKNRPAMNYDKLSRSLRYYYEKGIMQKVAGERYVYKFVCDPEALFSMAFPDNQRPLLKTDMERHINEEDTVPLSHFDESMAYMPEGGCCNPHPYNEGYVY

Chain of ELF1 (P32519 whole entry): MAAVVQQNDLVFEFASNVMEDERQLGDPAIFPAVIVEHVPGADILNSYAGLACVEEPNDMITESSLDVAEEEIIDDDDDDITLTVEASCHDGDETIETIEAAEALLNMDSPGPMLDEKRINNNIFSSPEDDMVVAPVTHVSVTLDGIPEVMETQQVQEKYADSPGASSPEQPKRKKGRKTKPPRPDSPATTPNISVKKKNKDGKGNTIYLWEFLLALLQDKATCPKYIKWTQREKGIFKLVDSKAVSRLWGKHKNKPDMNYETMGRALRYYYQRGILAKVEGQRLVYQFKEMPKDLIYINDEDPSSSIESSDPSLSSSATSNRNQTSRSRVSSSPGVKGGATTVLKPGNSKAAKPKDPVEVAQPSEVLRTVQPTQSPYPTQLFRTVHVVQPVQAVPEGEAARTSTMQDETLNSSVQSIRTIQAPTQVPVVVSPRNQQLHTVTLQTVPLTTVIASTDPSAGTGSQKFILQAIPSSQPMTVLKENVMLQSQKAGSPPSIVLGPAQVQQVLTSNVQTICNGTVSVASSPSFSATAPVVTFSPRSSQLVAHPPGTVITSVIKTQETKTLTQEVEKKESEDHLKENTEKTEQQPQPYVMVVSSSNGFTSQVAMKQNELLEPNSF
Chain of ETV5 (P41161 whole entry): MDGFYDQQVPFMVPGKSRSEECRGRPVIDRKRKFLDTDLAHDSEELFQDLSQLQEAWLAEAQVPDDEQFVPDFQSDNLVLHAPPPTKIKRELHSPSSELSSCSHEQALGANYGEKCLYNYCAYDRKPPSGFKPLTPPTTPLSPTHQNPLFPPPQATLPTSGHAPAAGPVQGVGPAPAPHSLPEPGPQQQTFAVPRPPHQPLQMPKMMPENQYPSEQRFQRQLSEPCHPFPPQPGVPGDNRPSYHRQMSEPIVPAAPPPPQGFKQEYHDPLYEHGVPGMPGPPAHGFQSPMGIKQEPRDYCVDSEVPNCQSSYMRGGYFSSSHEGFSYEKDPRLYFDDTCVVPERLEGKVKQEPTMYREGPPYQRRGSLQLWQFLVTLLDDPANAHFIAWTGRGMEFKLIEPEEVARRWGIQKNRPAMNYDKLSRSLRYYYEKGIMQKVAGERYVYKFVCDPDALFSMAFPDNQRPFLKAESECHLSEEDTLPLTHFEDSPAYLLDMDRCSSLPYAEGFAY
Chain of HSF1 (Q00613 whole entry): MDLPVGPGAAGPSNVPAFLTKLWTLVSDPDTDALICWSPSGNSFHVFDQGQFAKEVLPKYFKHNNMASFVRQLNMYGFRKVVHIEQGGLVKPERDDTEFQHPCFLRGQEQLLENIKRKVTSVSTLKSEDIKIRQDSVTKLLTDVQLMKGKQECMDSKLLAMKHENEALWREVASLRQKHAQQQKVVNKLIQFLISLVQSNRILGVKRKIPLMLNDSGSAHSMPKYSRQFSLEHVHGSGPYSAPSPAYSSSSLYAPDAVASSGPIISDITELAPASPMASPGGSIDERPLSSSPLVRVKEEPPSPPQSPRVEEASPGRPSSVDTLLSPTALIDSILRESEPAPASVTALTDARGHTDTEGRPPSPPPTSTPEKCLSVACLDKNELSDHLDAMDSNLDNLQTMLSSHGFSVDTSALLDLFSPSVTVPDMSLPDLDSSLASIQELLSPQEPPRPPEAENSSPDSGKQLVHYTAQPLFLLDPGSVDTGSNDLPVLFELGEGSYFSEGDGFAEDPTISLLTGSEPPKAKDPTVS
Chain of ELF4 (Q99607 whole entry): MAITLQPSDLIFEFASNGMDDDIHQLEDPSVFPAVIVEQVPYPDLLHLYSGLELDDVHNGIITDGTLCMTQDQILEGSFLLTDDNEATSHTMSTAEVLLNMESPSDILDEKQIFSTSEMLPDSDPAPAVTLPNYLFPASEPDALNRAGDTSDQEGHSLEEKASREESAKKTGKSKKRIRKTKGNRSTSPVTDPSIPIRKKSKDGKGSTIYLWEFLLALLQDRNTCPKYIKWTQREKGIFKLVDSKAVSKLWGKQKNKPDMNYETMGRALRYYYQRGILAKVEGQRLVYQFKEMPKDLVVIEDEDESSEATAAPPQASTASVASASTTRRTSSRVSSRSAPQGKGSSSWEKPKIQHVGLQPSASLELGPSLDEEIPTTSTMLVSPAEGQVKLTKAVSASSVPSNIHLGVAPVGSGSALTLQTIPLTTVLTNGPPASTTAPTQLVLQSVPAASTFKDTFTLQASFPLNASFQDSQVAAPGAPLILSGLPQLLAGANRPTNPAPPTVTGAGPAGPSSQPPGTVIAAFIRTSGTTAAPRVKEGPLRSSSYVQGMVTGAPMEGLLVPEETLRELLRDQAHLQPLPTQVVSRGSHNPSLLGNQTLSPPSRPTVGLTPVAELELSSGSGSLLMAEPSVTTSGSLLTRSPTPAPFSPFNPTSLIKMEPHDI
Chain of SPIB (Q01892 whole entry): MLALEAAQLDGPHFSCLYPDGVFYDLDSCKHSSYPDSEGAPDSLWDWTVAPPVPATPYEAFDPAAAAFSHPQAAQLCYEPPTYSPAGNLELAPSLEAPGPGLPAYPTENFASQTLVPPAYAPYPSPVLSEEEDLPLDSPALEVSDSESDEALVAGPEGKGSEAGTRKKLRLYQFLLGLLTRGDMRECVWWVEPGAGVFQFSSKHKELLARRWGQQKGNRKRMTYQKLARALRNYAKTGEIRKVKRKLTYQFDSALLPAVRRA

Consider AGTTCC, for which the binding signal in experiment [1] was 2.16 fold enrichment (6-mer frequency, TF over GST control); in experiment [2], 2.17 fold enrichment (6-mer frequency, TF over GST control); in experiment [3], 1.9 fold enrichment (6-mer frequency, TF over GST control); in experiment [4] it was 2.2 fold enrichment (6-mer frequency, TF over GST control); in [5] it was 1.95 fold enrichment (6-mer frequency, TF over GST control); in experiment [6] it was 2.11 fold enrichment (6-mer frequency, TF over GST control). Also, the binding signal in [7] was 2.62 fold enrichment (6-mer frequency, TF over GST control); in [8], 2.36 fold enrichment (6-mer frequency, TF over GST control); in experiment [9] it was 1.99 fold enrichment (6-mer frequency, TF over GST control); in [10], 1.96 fold enrichment (6-mer frequency, TF over GST control); in experiment [11], 2.29 fold enrichment (6-mer frequency, TF over GST control); in experiment [12], 1.34 fold enrichment (6-mer frequency, TF over GST control). Moreover, the binding signal is 2.42 fold enrichment (6-mer frequency, TF over GST control) in [13]; 1.97 fold enrichment (6-mer frequency, TF over GST control) in experiment [14]; 1.98 fold enrichment (6-mer frequency, TF over GST control) in [15]; 1.88 fold enrichment (6-mer frequency, TF over GST control) in [16]; 2.05 fold enrichment (6-mer frequency, TF over GST control) in experiment [17]; 2.21 fold enrichment (6-mer frequency, TF over GST control) in [18].
